BAZ2B inh: BAZ2B (human) inhibition | Potency, µM (top dose mostly 114 µM), without a hit: top-dose activity change, negative = inhibition, hits mostly inhibitors | AID 504333 | Q9UIF8 | actives 4.4% (n = 360,000) | AlphaScreen BAZ2B-H3K14Ac peptide displacement; also: potency is read from the fitted curve at half-maximal effect; % is scaled to controls: 0 for no effect and ±100 for the full control effect; nearly all actives have a fitted effect of over 60% in size
Target sequence (Q9UIF8 whole entry, looked up): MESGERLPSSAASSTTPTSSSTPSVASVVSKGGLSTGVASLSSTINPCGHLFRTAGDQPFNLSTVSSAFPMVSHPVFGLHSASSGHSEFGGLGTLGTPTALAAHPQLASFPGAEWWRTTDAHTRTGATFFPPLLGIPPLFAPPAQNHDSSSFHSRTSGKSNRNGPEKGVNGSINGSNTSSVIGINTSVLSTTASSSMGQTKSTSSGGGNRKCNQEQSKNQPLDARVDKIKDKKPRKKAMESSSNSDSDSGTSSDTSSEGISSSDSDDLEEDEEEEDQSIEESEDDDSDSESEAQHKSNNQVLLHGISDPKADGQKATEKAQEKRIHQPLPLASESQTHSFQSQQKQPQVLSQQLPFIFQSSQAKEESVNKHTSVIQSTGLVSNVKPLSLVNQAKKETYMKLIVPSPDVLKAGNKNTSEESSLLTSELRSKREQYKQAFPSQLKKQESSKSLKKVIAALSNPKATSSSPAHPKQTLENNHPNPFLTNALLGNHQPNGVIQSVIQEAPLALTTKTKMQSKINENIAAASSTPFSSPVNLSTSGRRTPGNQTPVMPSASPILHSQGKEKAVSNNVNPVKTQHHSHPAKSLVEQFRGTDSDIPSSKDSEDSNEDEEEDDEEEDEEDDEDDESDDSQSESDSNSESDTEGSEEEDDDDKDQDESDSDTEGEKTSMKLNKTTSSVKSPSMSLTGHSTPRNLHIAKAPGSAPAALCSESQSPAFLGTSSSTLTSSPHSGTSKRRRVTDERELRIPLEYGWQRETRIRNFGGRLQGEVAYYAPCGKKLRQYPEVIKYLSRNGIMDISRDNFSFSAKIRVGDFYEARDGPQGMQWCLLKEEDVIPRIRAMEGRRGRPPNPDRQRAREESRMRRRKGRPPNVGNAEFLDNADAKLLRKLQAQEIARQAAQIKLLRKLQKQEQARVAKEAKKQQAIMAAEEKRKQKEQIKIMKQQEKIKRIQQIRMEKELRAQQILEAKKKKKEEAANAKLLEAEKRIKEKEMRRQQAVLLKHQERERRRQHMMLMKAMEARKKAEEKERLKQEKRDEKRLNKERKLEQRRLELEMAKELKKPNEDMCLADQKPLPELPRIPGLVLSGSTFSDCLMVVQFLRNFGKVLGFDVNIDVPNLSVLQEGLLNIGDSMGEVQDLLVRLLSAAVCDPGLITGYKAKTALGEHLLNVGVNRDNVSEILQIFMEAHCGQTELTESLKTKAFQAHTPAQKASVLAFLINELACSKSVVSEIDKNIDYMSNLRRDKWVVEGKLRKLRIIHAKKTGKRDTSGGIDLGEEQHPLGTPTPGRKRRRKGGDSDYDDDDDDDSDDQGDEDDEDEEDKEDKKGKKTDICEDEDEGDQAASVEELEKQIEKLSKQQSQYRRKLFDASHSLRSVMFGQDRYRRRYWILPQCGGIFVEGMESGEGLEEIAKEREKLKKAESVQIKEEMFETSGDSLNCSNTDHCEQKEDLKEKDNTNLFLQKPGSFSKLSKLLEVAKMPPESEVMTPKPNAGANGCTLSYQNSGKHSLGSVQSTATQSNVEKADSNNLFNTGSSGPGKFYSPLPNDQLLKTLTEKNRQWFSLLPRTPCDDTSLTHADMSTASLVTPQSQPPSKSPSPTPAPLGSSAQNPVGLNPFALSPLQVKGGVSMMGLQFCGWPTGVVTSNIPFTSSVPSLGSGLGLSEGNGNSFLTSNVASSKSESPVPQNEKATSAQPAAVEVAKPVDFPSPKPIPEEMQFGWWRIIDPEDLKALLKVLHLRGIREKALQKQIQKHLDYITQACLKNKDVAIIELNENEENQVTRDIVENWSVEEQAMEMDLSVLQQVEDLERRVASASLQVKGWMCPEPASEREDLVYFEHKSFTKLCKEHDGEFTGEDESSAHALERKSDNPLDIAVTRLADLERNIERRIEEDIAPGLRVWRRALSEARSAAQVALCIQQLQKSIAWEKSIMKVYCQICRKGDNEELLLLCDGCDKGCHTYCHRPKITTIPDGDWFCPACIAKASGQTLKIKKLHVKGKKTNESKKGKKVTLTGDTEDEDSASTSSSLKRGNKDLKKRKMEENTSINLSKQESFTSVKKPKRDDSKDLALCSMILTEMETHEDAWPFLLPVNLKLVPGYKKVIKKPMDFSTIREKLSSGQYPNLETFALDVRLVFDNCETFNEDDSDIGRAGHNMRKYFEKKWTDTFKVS
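AlphaScreen displacement of biotin-H3(5-23)K14Ac peptide (50 nM final) from BAZ2B (50 nM final) in PBS pH 7.4, 0.01% Tween-20; complex preformed 30 min RT, then compounds (top 110 uM) 30 min RT, beads 20 min dark.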
HP1b binding inh: HP1-beta chromodomain-methylated histone interaction inhibition. P83916. AlphaScreen HP1-beta / biotin-H3K9me3 peptide binding. Potency, µM (highest dose often 114 µM), for inactives: at the top dose activity change, negative = inhibition, usual class: inhibitors. actives 0.56% (n = 390,000). AID 540317; also: potency is read from the fitted curve at half-maximal effect; nearly all actives have a fitted effect of over 70% in size
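Compound inhibition of the preformed complex between 50 nM HP1-beta and 50 nM biotinylated H3K9me3 peptide was read by AlphaScreen. Buffer was PBS pH 7.4 with 0.01% Tween-20. Incubations ran 30 min at room temperature, with 10 ug/mL donor/acceptor beads.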
JMJD2A Tudor: JMJD2A Tudor domain (human) inhibition; O75164; AlphaScreen JMJD2A-Tudor / H3K4me3 peptide binding; Potency, µM (series often up to 114 µM), without a hit: at the highest dose activity change, negative = inhibition, most hits filed as inhibitors; actives 4.4% (n = 390,000); AID 504339; also: potency is read from the fitted curve at half-maximal effect; % is scaled to controls: 0 for no effect and ±100 for the full control effect; nearly all actives have a fitted effect of over 50% in size
CtBP-E1A blk: inhibitors of CtBP/E1A interaction; actives 0.49% (n = 340,000); activity change, % (test concentration not listed); AlphaScreen GST-E1A/His-CtBP binding, 1536-well; stronger effect = lower value; in the data active = activity change below about -65%; inconclusive = mostly about -30% to -63%; also: % is scaled to controls: 0 for no effect and ±100 for the full control effect
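Homogeneous bead-based format: GST-tagged E1A captured on glutathione donor beads, His-tagged CtBP on nickel acceptor beads; compounds precede bead addition by 2 h at 37 °C.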
G9a inh: inhibitors of human histone lysine methyltransferase G9a | Q96KQ7 | G9a H3K9 monomethylation, AlphaScreen, 2 h | Potency, µM (series often up to 102 µM), for the others: at the highest dose activity, negative = inhibition, hits mostly inhibitors | actives 8.8% (n = 350,000); also: potency is read from the fitted curve at half-maximal effect; % is scaled to controls: 0 for no effect and ±100 for the full control effect; nearly all actives have a fitted effect of over 75% in size
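Using a bead-based AlphaScreen, monomethylated H3K9 product from 2 h room-temperature reactions (G9a 20 nM, peptide 500 nM, SAM 20 uM) was detected with 0.5 ug/mL rabbit anti-H3K9me1 antibody.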
Six1-Eya2 blk: inhibitors of human Six1/Eya2 interaction; Q15475+O00167; AlphaScreen GST-Six1/His-Eya2 binding, biochemical; stronger effect = lower value; activity change, % (test concentration not listed); actives 0.56% (n = 360,000); in the data active = activity change below about -65%; inconclusive = mostly about -30% to -63%; also: % is scaled to controls: 0 for no effect and ±100 for the full control effect
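GST-Six1 + His-Eya2 (5X stock: 250/500 nM); Tris pH 8.0, 300 mM NaCl, 0.05% BSA, 0.02% Tween 20; GSH donor/Ni acceptor beads; 1 h 37 °C dark; AlphaScreen readout.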
* = called active by the depositor; [ ] = remark or other dose. In the library only some 10% were active in any assay of this set; here they are far more common. Unless noted, calls follow the shape of the dose curve; as a rule, active = well fitted inhibition curve with a large enough effect; inconclusive = small, poorly fitted or top-dose-only effect; inactive = no such curve, though single readings can be large or run the other way.

For c1cncc(-c2csc(NCc3ccco3)n2)c1 the results were BAZ2B inh -38.0%, HP1b binding inh -0.1%, JMJD2A Tudor inconclusive, CtBP-E1A blk -11.8, G9a inh 13.2%[12.7 µM] and Six1-Eya2 blk -1.9.
CC(C)(C)NC(=O)Cn1cc(S(=O)(=O)Cc2ccccc2Cl)c2ccccc21 was read as BAZ2B inh -1.4%, HP1b binding inh 6.8%, JMJD2A Tudor -9.6% and G9a inh 2.1%[59 µM].
CC(=NCCCn1ccnc1)C1=C(O)c2ccccc2C1=O was read as BAZ2B inh 44.7µM*, HP1b binding inh 22.4%, JMJD2A Tudor -32.7%, CtBP-E1A blk 2.6, G9a inh 3.5%[59 µM] and Six1-Eya2 blk -9.7.
Cc1ccc2nc3c(c(N)c2c1)CCN3C was read as BAZ2B inh 79.4µM*, HP1b binding inh 35.5µM*, JMJD2A Tudor 25.1µM*, CtBP-E1A blk -13.4, G9a inh 8.91µM* and Six1-Eya2 blk -15.8.
Screening NC(=S)N/N=C/c1coc2c(ccc3ccccc32)c1=O returned BAZ2B inh -10.1%, HP1b binding inh 44.2%, JMJD2A Tudor -21.4%, CtBP-E1A blk 6.1, G9a inh 21.5%[59 µM] and Six1-Eya2 blk -2.3.
COc1ccc(NC(=O)CSc2nnc(CNC(=O)c3cccs3)o2)c(OC)c1 was read as BAZ2B inh -1.9%, HP1b binding inh 19.2%, JMJD2A Tudor -5.9%, CtBP-E1A blk 0.8 and Six1-Eya2 blk 2.5.
`O=C(Nc1ccc(-c2nc3ccccc3[nH]2)cc1)c1ccc2c(c1)OCO2` gave BAZ2B inh inconclusive, HP1b binding inh -20.5%, JMJD2A Tudor -25.6%, CtBP-E1A blk 5.2, G9a inh 70.8µM* and Six1-Eya2 blk -5.2.
Screening Cc1ccc(/C(O)=C/c2nc3ccccc3oc2=O)cc1 returned BAZ2B inh -31.4%, HP1b binding inh 33.6%, JMJD2A Tudor -0.4%, CtBP-E1A blk 37.6, G9a inh 28.2µM* and Six1-Eya2 blk 14.5.
CC(=O)c1cnc(N(C)C)s1 was read as BAZ2B inh 29.5%, HP1b binding inh 76.0%, JMJD2A Tudor 12.2%, CtBP-E1A blk 2.8, G9a inh -12.3%[59 µM] and Six1-Eya2 blk -1.8.
CCOc1ccsc1C(=O)NNC(=O)c1ccco1 was read as BAZ2B inh -2.1%, HP1b binding inh 17.6%, JMJD2A Tudor -4.6%, CtBP-E1A blk -2.2, G9a inh 12.6% and Six1-Eya2 blk -18.1.
Screening COc1cc(C2=NOC(C(=O)Nc3ccc4c(c3)OCO4)C2)cc(OC)c1OC (centres undefined) returned BAZ2B inh -35.4%, HP1b binding inh 10.4%, JMJD2A Tudor -33.7%, CtBP-E1A blk -12.8, G9a inh 25.1µM* and Six1-Eya2 blk -13.7.
Screening O=C(N/N=C/c1ccccn1)C(=O)N1CCCCCC1 returned BAZ2B inh -8.0%, HP1b binding inh 27.9%, JMJD2A Tudor -25.7%, CtBP-E1A blk inconclusive, G9a inh inconclusive and Six1-Eya2 blk inconclusive.
`CN(C)c1ccc(N=Nc2cccc(F)c2)cc1` gave BAZ2B inh 4.47µM*, HP1b binding inh 6.31µM*, JMJD2A Tudor 8.91µM*, CtBP-E1A blk -67.1*, G9a inh 10µM* and Six1-Eya2 blk -78.2*.
`CCOc1ccc(Oc2ccc(Cl)cc2N)cc1` gave BAZ2B inh inconclusive, HP1b binding inh 46.5%, JMJD2A Tudor 1.4%, G9a inh 50.1µM* and Six1-Eya2 blk 0.1.
Cn1nnc2c[n+](CC(=O)c3ccc(Cl)cc3)cc(Br)c21 was read as BAZ2B inh -17.8%, HP1b binding inh 14.0%, JMJD2A Tudor -16.8%, CtBP-E1A blk 0.0, G9a inh inconclusive and Six1-Eya2 blk 15.6.
For COc1ccc(NC(=O)CN2CCc3ccccc3C2)c(OC)c1 the results were BAZ2B inh -35.7%, HP1b binding inh 37.8%, JMJD2A Tudor -13.2%, CtBP-E1A blk -4.2 and Six1-Eya2 blk -4.3.

Screening results deposited in PubChem by National Center for Advancing Translational Sciences (NCATS).
